Most compounds without a hit are left out; they make up all but 3.3% or so of the library.
BoNT F protease: inhibitors of Botulinum neurotoxin F light chain protease; inhibition, % at 10 µM; Multiplex microsphere protease cleavage assay, flow cytometry; 360,000 compounds, 0.22% hits; AID 588497; in the data active = inhibition above about 35%, passing the limit was not always enough; inconclusive = no clear call, values can overlap the other calls; note: plate controls were buffer without enzyme for full effect and enzyme alone for no effect
Anthrax LF inh2: blocks Bacillus anthracis lethal factor protease. P15917. multiplex microsphere protease cleavage assay, LF. inhibition, % at 10 µM. 360,000 compounds, 0.12% hits. AID 588501; note: plate controls were buffer without enzyme for full effect and enzyme alone for no effect
Bead autofluor: counter-screen for toxin protease inhibitors: compound fluorescence. compound autofluorescence counterscreen, microsphere flow cytometry; hits give high values. AID 624483. 360,000 compounds, 3.1% hits. fluorescence intensity (no concentration beside the values); in the data active = fluorescence intensity above about 16000; inconclusive = no clear call, values can overlap the other calls
PriA SSB inh: K. pneumoniae PriA-SSBct interaction inhibition | inhibition, % at 33 µM | 430,000 compounds, 0.6% hits | AlphaScreen SSBct-PriA binding, biotinylated peptide; in the data active = inhibition mostly above about 37%, no sharp cut-off; inactive = mostly below about 20%;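 note: plate controls were negative control peptide for no effect and reference peptide for full effect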
BoNT-A LC inh2: BoNT A light chain protease inhibition | multiplex microsphere protease substrate cleavage, flow cytometry | inhibition, % at 10 µM | 360,000 compounds, 0.17% hits; note: plate controls were buffer without enzyme for full effect and enzyme alone for no effect
MazEF act: increases E. coli MazEF RNase cleavage of RNA; P0AE70; FAM/BHQ RNA-DNA oligo cleavage fluorescence, 5 h; activation, % at 20 µM; 350,000 compounds, 0.32% hits; in the data active = activation above about 50%
Target sequence (P0AE70 whole entry, looked up): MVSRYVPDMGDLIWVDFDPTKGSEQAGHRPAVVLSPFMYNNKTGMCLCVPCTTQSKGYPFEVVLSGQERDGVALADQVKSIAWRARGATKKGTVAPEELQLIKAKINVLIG
The depositor's hits bear a star; ! = not confirmed by another sample. Cut-off read from the data, not from the text of the source, unless noted: active = inhibition above about 30%; inconclusive = no clear call, values can overlap the other calls; inactive = below that.

Results for COc1ccc(-c2nn(-c3ccccc3)cc2/C=C2/SC(=S)N(Cc3ccco3)C2=O)c(C)c1 ?
BoNT F protease: 37.4*; Anthrax LF inh2: 35.8*; Bead autofluor: 12304; PriA SSB inh: -15.1; BoNT-A LC inh2: 29.5*; MazEF act: 0.1

How did COc1cc(C(=O)NCCC(=O)N2CCCCC2)cc(OC)c1OC do in these assays?
BoNT F protease: -13.9; Anthrax LF inh2: -15.6; Bead autofluor: 3910; PriA SSB inh: 1.0; BoNT-A LC inh2: -1.5; MazEF act: 7.5

What do the screens show for `CN(/N=C/c1cccnc1)c1cnn(-c2ccc(F)c(Cl)c2)c(=O)c1Cl`?
BoNT F protease: 36.4*; Anthrax LF inh2: -20.5; Bead autofluor: 11535; BoNT-A LC inh2: inconclusive; MazEF act: -3.5

Results for O=c1c(O)c(-c2ccccc2)oc2ccccc12 ?
BoNT F protease: 12.4; Anthrax LF inh2: 24.5; Bead autofluor: 5182; PriA SSB inh: -15.9; BoNT-A LC inh2: 15.8; MazEF act: -0.5

How did Cc1cccc(NC(=O)NCCc2ccc3c(c2)CCCN3C)c1 do in these assays?
PriA SSB inh: 56.0*

What do the screens show for `COc1ccc(CC(NC(C)=O)C(=O)NC2CCN(C(=O)Nc3ccccc3Cl)CC2)cc1OC` (configuration not stated)?
BoNT F protease: -13.8; Anthrax LF inh2: 1.9; Bead autofluor: 4418; PriA SSB inh: -2.5; BoNT-A LC inh2: -1.2; MazEF act: 5.4

How did CCOC(=O)c1c(C)n(CCN2CCN(C)CC2)c2ccc(OC)cc12 do in these assays?
BoNT F protease: -4.9; Anthrax LF inh2: -2.3; Bead autofluor: 20539*; PriA SSB inh: 4.8; BoNT-A LC inh2: -0.8; MazEF act: 0.2

Results for O=C(CSc1nccnc1N1CCN(c2ccccc2)CC1)Nc1ccccc1Br ?
PriA SSB inh: -1.0

Results for CCOC(=O)c1c(C)[nH]c(C(=O)COC(=O)C(C)N2C(=O)C3CCCCC3C2=O)c1C (configuration not stated) ?
BoNT F protease: -8.7; Anthrax LF inh2: -3.1; Bead autofluor: 24956*; PriA SSB inh: -12.7; BoNT-A LC inh2: -7.8; MazEF act: -1.8

Results for Cc1ccc(-c2nc(C#N)c(N3CCCCC3)o2)cc1 ?
BoNT F protease: -5.2; Anthrax LF inh2: -7.7; Bead autofluor: 5617; PriA SSB inh: 86.8*!; BoNT-A LC inh2: -0.6; MazEF act: -1.8

What do the screens show for `COc1ccc(CCN(C)C(=O)CSc2ncnc3sccc23)cc1OC`?
BoNT F protease: 5.5; Anthrax LF inh2: -0.6; Bead autofluor: 4607; PriA SSB inh: 4.2; BoNT-A LC inh2: 0.1; MazEF act: 1.1

How did N#Cc1nc(-c2cccs2)oc1N1CCN(Cc2ccccc2)CC1 do in these assays?
BoNT F protease: -15.7; Anthrax LF inh2: -8.8; Bead autofluor: 9620; PriA SSB inh: 41.4*; BoNT-A LC inh2: -1.5; MazEF act: -1.1

What do the screens show for `COc1ccc(NC(=O)N2c3ccccc3CC2C)cc1OC` (configuration not stated)?
BoNT F protease: -0.7; Anthrax LF inh2: -10.0; Bead autofluor: 9172; PriA SSB inh: -5.0; BoNT-A LC inh2: 1.0; MazEF act: -6.1

Results for O=C(NCCCn1ccnc1)C(=O)NCc1ccccc1Cl ?
PriA SSB inh: 85.0*

Results for CSc1ccc(CC(=O)N2CC(Oc3nc4ccccc4s3)C2)cc1 ?
PriA SSB inh: -20.0

What do the screens show for `C/C=C\C(=O)NCCn1ncc2c(=O)n(Cc3cccc(C(F)(F)F)c3)cnc21`?
PriA SSB inh: -18.0

Results for CC(=O)Nc1ccc(S(=O)(=O)N2CCN(C(=O)c3cccnc3)CC2)cc1 ?
BoNT F protease: -3.5; Anthrax LF inh2: -2.8; Bead autofluor: 23558*; PriA SSB inh: -3.6; BoNT-A LC inh2: -1.4; MazEF act: 5.3

How did N/C(=N\OC(=O)Cc1ccccc1)c1ccccn1 do in these assays?
BoNT F protease: -13.3; Anthrax LF inh2: -0.7; Bead autofluor: 2780; BoNT-A LC inh2: -0.2; MazEF act: 0.3

What do the screens show for `COc1cccc(CCNC(=O)Cc2csc(NC(=O)c3ccc[nH]c3=O)n2)c1`?
PriA SSB inh: 6.0

Results for COc1cccc(-c2ccc(=O)n(CCCC(=O)Nc3ccc(Cl)cc3Cl)n2)c1 ?
PriA SSB inh: -6.0

Results for C[C@@](O)(CNC(=O)NC1CCCCC1)Cc1ccco1 ?
PriA SSB inh: -28.0

How did Cc1ccc(C(c2nnnn2C2CCCCC2)N(C)C2CCCCC2)cc1 (configuration not stated) do in these assays?
BoNT F protease: -3.2; Anthrax LF inh2: -1.0; Bead autofluor: 7015; PriA SSB inh: -11.5; BoNT-A LC inh2: -0.2; MazEF act: 1.1

How did O=C(c1cccs1)N(Cc1ccco1)C1CCS(=O)(=O)C1 (configuration not stated) do in these assays?
BoNT F protease: 4.7; Anthrax LF inh2: 1.3; Bead autofluor: 22695*; PriA SSB inh: 1.3; BoNT-A LC inh2: 2.6; MazEF act: 0.5

What do the screens show for `Cc1cc(C(=O)NCc2cccnc2)no1`?
BoNT F protease: 2.3; Anthrax LF inh2: -3.0; Bead autofluor: 22225*; PriA SSB inh: -11.1; BoNT-A LC inh2: -0.1; MazEF act: -0.9

Results for Cc1ccc(SCc2[nH]nc3c2C(c2ccc(C)o2)C(C#N)=C(N)O3)cc1 (configuration not stated) ?
BoNT F protease: -3.5; Anthrax LF inh2: -5.1; Bead autofluor: 19530*; PriA SSB inh: 10.4; BoNT-A LC inh2: -0.1; MazEF act: -1.6

Results for Nc1nnc(C2CC2)o1 ?
PriA SSB inh: 23.0

Results for Clc1ccc(-c2nnc3n2CCCC3)cc1 ?
BoNT F protease: -1.4; Anthrax LF inh2: 1.1; Bead autofluor: 21835*; PriA SSB inh: -19.1; BoNT-A LC inh2: -0.1; MazEF act: -2.0

What do the screens show for `Cn1c(NC(=O)CCc2ccccc2)cc(=O)n(C)c1=O`?
BoNT F protease: -2.0; Anthrax LF inh2: -2.5; Bead autofluor: 5760; PriA SSB inh: 46.0*; BoNT-A LC inh2: 0.5; MazEF act: -18.0

How did O=C(Nc1ccc(Br)cc1)N1CCCCC1 do in these assays?
BoNT F protease: 3.0; Anthrax LF inh2: -0.7; Bead autofluor: 3734; PriA SSB inh: 1.9; BoNT-A LC inh2: -0.4; MazEF act: 9.2

How did Cc1cc(=O)[nH]c(-n2nc(C)cc2N)n1 do in these assays?
PriA SSB inh: 96.0*

What do the screens show for `CCOC(=O)c1c(C)[nH]c(N=Nc2ccccc2C)c1C`?
BoNT F protease: -18.8; Anthrax LF inh2: -9.3; Bead autofluor: 8580; PriA SSB inh: 62.0*!; BoNT-A LC inh2: -3.0; MazEF act: -2.5

Results for O=C(Nc1ccc(Nc2ccc(-n3cccn3)nn2)cc1)c1cc2ccccc2oc1=O ?
PriA SSB inh: 56.0*

What do the screens show for `CCc1cccc2sc(N(CCN3CCOCC3)C(=O)c3cc(C)n(CC)n3)nc12`?
PriA SSB inh: -10.0

Bioassay records as filed in PubChem BioAssay.
